In paper PMC5540273 (PLoS ONE, 2017):

The compounds below were run on FRK. Conditions: concentration: 1 μM, replicates: in singlicate; n = 1.
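Further: KINOMEscan kinase panel screen.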

SMILES	%Inh
O=C(NCCNc1ccnc(Nc2ccc(F)cc2)n1)c1cc2ccccc2s1 [GSK1379874]	6%
Cc1nnc(-c2ccc3occ(-c4ccc(C(C)O)cc4)c3c2)o1 (centres unmarked)	10%
NS(=O)(=O)CCc1cccc(Nc2nccc(-c3c(-c4cccc(NC(=O)c5c(F)cccc5F)c4)nn4ccccc34)n2)c1 [GSK336735]	97.2%
NS(=O)(=O)c1cccc(-c2ccc3nccc(-c4cccc(S(N)(=O)=O)c4)c3c2)c1 [GW867253]	0%
Cc1nnc(-c2ccc(C)c(-c3ccc(C(=O)Nc4ccc(NS(C)(=O)=O)cc4)cc3)c2)o1 [GW702865]	0%
Cl.Nc1ncnc2occ(-c3ccc(NC(=O)Nc4cc(C(F)(F)F)ccc4F)cc3)c12 [SB-707548]	95.7%
O=C(NCCCN1CCOCC1)c1cccc(Nc2nccc(Nc3ccc(Oc4ccccc4)cc3)n2)c1 [GW663929]	48%
O=C(c1ccc(-c2cc(-c3c[nH]nc3-c3ccccn3)ccn2)cc1)N1CCOCC1 [GW812171]	0%
CN1c2ccc(NCc3ccc(F)cc3)cc2-c2c(cnn2C)S1(=O)=O	10%
Cc1nnc(-c2ccc3ncc(-c4ccc(S(C)=O)cc4)n3c2)o1 (centres unmarked)	29%
COc1cc2ncn(-c3cc(OCc4sccc4Cl)c(C(N)=O)s3)c2cc1OC [GSK448459]	10%
[2H]C([2H])(c1cccc(C(F)(F)F)c1C)n1ccn2c(=O)nc(N3CCOCC3)cc12 [GSK2336394]	6%
Cl.Oc1cccc(Nc2ccnc3cc(-c4ccncc4)ccc23)c1 [GW494601]	97.6%
CCc1nc(-c2cccc(C)c2)c(-c2ccnc(NCc3ccccc3)c2)s1	0%
CN(C(=O)c1ccc(-c2cc(-c3c[nH]nc3-c3ccccn3)ccn2)cc1)C1CCOCC1 [GW810083]	6%
O=C(NOCC1CC1)c1ccc(F)c(F)c1Nc1ccc(I)cc1Cl	0%
N#Cc1ccc(-c2cc(-c3c[nH]nc3-c3ccccn3)ccn2)cc1 [GW693028]	25%
CN1c2ccc(CNc3ccc(F)cc3)cc2-c2c(cnn2C)S1(=O)=O	1%

SMILES	%Inh
O=c1cc(N2CCOCC2)nc2n(Cc3cccc(C(F)(F)F)c3)ccn12 [GSK2297543]	0%
O=C(NCCNc1ccnc(Nc2ccc(F)cc2)n1)Nc1ccccc1F [GSK1379880]	0%
COc1cc2c(cc1OC[C@@H](O)CO)ncc1c3ccc(C#N)cc3[nH]c21	0%
CCCCCc1nc2c(N)ncnc2n1CCCCC [SKF-97255]	0%
O=C(Nc1cccc(-c2nn3ncccc3c2-c2ccnc(Nc3cccc(C(F)(F)F)c3)n2)c1)c1c(F)cccc1F [GSK299495]	88%
O=c1cc(N2CCOCC2)nc2n(Cc3cccc4ccccc34)ccn12 [GSK2333389]	0%
Cc1c(Cn2c(C)nn3c(=O)cc(N4CCOC(C)C4)nc23)cccc1C(F)(F)F (centres unmarked) [GSK2344444]	0%
O=C1NC(=O)C(N2CCc3ccccc32)=C1c1cccc(Cl)c1 [SB-408010]	0%
N#Cc1c(N2CCOCC2)sc(-c2ccn[nH]2)c1-c1ccc(Cl)cc1	0%
Cn1cc(-c2ccc3c(c2)CCN3C(=O)Cc2ccccc2Cl)c2c(N)ncnc21 [GSK2608885]	97.9%
COc1cc(Nc2nccc(N3CCC(NC(=O)c4cccc(NC(C)=O)c4)C3)n2)cc(OC)c1OC (centres unmarked) [GSK1379754]	16%
COc1ccc(S(=O)(=O)NC2CCN(c3cc(C)nc(Nc4cccc(C#N)c4)n3)CC2)cc1.O=C(O)C(F)(F)F [GSK1653539]	0%
COc1cc2c(cc1OCCN1CCN(C)CC1)ncc1c3ccc(C#N)cc3[nH]c21	2%
O=C(Nc1n[nH]c2cc(-c3cccc(F)c3)ccc12)C1CC1 [SB-735464]	6%
Cc1cccc(-c2nc(Nc3ccc4ncsc4c3)c3ccccc3n2)n1 [GW867588]	0%
Nc1nccc(-c2c(-c3ccc(F)cc3)ncn2C2CCN(CC(F)(F)F)CC2)n1 [SB-236560]	1%
NCCNS(=O)(=O)c1ccc(-c2ccnc3[nH]ccc23)cc1 [GSK977617]	0%
COc1ccc(Nc2nccc(N3CCC(NC(=O)Nc4cccc(C(C)=O)c4)C3)n2)cc1 (centres unmarked) [GSK1379731]	0%

The compounds below were run on FYN. Conditions: concentration: 1 μM, replicates: in singlicate; n = 1.

SMILES	%Inh
O=C(NCCNc1ccnc(Nc2ccc(F)cc2)n1)c1cc2ccccc2s1 [GSK1379874]	0%
Cc1nnc(-c2ccc3occ(-c4ccc(C(C)O)cc4)c3c2)o1 (centres unmarked)	15%
NS(=O)(=O)CCc1cccc(Nc2nccc(-c3c(-c4cccc(NC(=O)c5c(F)cccc5F)c4)nn4ccccc34)n2)c1 [GSK336735]	96.7%
NS(=O)(=O)c1cccc(-c2ccc3nccc(-c4cccc(S(N)(=O)=O)c4)c3c2)c1 [GW867253]	0%
Cc1nnc(-c2ccc(C)c(-c3ccc(C(=O)Nc4ccc(NS(C)(=O)=O)cc4)cc3)c2)o1 [GW702865]	17%
Cl.Nc1ncnc2occ(-c3ccc(NC(=O)Nc4cc(C(F)(F)F)ccc4F)cc3)c12 [SB-707548]	22%
O=C(NCCCN1CCOCC1)c1cccc(Nc2nccc(Nc3ccc(Oc4ccccc4)cc3)n2)c1 [GW663929]	93.5%
O=C(c1ccc(-c2cc(-c3c[nH]nc3-c3ccccn3)ccn2)cc1)N1CCOCC1 [GW812171]	0%
CN1c2ccc(NCc3ccc(F)cc3)cc2-c2c(cnn2C)S1(=O)=O	12%
Cc1nnc(-c2ccc3ncc(-c4ccc(S(C)=O)cc4)n3c2)o1 (centres unmarked)	10%
COc1cc2ncn(-c3cc(OCc4sccc4Cl)c(C(N)=O)s3)c2cc1OC [GSK448459]	15%
[2H]C([2H])(c1cccc(C(F)(F)F)c1C)n1ccn2c(=O)nc(N3CCOCC3)cc12 [GSK2336394]	44%
Cl.Oc1cccc(Nc2ccnc3cc(-c4ccncc4)ccc23)c1 [GW494601]	95.7%
CCc1nc(-c2cccc(C)c2)c(-c2ccnc(NCc3ccccc3)c2)s1	0%
CN(C(=O)c1ccc(-c2cc(-c3c[nH]nc3-c3ccccn3)ccn2)cc1)C1CCOCC1 [GW810083]	1%
O=C(NOCC1CC1)c1ccc(F)c(F)c1Nc1ccc(I)cc1Cl	0%
N#Cc1ccc(-c2cc(-c3c[nH]nc3-c3ccccn3)ccn2)cc1 [GW693028]	0%
CN1c2ccc(CNc3ccc(F)cc3)cc2-c2c(cnn2C)S1(=O)=O	4%

SMILES	%Inh
O=c1cc(N2CCOCC2)nc2n(Cc3cccc(C(F)(F)F)c3)ccn12 [GSK2297543]	42%
O=C(NCCNc1ccnc(Nc2ccc(F)cc2)n1)Nc1ccccc1F [GSK1379880]	28%
COc1cc2c(cc1OC[C@@H](O)CO)ncc1c3ccc(C#N)cc3[nH]c21	0%
CCCCCc1nc2c(N)ncnc2n1CCCCC [SKF-97255]	0%
O=C(Nc1cccc(-c2nn3ncccc3c2-c2ccnc(Nc3cccc(C(F)(F)F)c3)n2)c1)c1c(F)cccc1F [GSK299495]	62%
O=c1cc(N2CCOCC2)nc2n(Cc3cccc4ccccc34)ccn12 [GSK2333389]	0%
Cc1c(Cn2c(C)nn3c(=O)cc(N4CCOC(C)C4)nc23)cccc1C(F)(F)F (centres unmarked) [GSK2344444]	2%
O=C1NC(=O)C(N2CCc3ccccc32)=C1c1cccc(Cl)c1 [SB-408010]	0%
N#Cc1c(N2CCOCC2)sc(-c2ccn[nH]2)c1-c1ccc(Cl)cc1	0%
Cn1cc(-c2ccc3c(c2)CCN3C(=O)Cc2ccccc2Cl)c2c(N)ncnc21 [GSK2608885]	97.1%
COc1cc(Nc2nccc(N3CCC(NC(=O)c4cccc(NC(C)=O)c4)C3)n2)cc(OC)c1OC (centres unmarked) [GSK1379754]	35%
COc1ccc(S(=O)(=O)NC2CCN(c3cc(C)nc(Nc4cccc(C#N)c4)n3)CC2)cc1.O=C(O)C(F)(F)F [GSK1653539]	0%
COc1cc2c(cc1OCCN1CCN(C)CC1)ncc1c3ccc(C#N)cc3[nH]c21	25%
O=C(Nc1n[nH]c2cc(-c3cccc(F)c3)ccc12)C1CC1 [SB-735464]	0%
Cc1cccc(-c2nc(Nc3ccc4ncsc4c3)c3ccccc3n2)n1 [GW867588]	4%
Nc1nccc(-c2c(-c3ccc(F)cc3)ncn2C2CCN(CC(F)(F)F)CC2)n1 [SB-236560]	0%
COc1ccc(Nc2nccc(N3CCC(NC(=O)Nc4cccc(C(C)=O)c4)C3)n2)cc1 (centres unmarked) [GSK1379731]	1%
